hgDAF-12 ag = H. glycines DAF-12 receptor agonists, primary screen, cell-based, luminescence, HEK293, GAL4 fusion, UAS-luciferase; HEK293 GAL4-hgDAF12 UAS-luciferase reporter, agonist luminescence; normalized to butyrate control; activation, % at 6.8 µM; 370,000 compounds, 1.8% hits;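 active means activation above a cutoff set at the mean of all screened compounds plus 3 SD, cut at about 10% in these data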;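 further: 0% = DMSO wells and 100% = sodium butyrate wells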
hcDAF-12 act = H. contortus DAF-12 nuclear receptor activators, primary screen, cell-based, luminescence, HEK293, lit1-tk-luc reporter; activation, % at 6.8 µM; 370,000 compounds, 1.4% hits; HEK293 hcDAF-12 lit1-tk-luc reporter; 0% DMSO, 100% Δ7-dafachronic acid; AID 652067, 2013;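 active means activation above the mean of all tested compounds plus 3 SD, cut at about 5.5% in these data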;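 further: 100% = response to 3 µM Δ7-dafachronic acid high control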
DAX1 inh-1 = DAX1 (NR0B1) inhibitors, primary screen, cell-based, HEK293, Gal4-DAX1, luciferase luminescence; HEK293 Gal4-DAX1 luciferase reporter; inhibition, % at 6.75 µM; 340,000 compounds, 0.99% hits;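 active means inhibition above the mean over all tested compounds plus 3 SD, cut at about 4.2% in these data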;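 further: 0% = DAX1-transfected cells with DMSO and 100% = empty-vector control cells with DMSO; inhibition shows as a rise in luminescence from relieved DAX1 repression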
ssDAF-12 act = S. stercoralis DAF-12 nuclear receptor activators, primary screen, cell-based, luminescence, HEK293, GRIP1 co-expression, lit1-tk-luc; AID 652126, 2013; activation, % at 6.8 µM; 370,000 compounds, 1% hits; HEK293 ssDAF-12/GRIP1 lit1-tk-luc reporter; % of 3 µM dafachronic acid response;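 active means activation above the mean over all tested compounds plus 3 SD, cut at about 0.9% in these data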;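 further: 0% = DMSO-only wells and 100% = 3 µM delta7-dafachronic acid wells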
DAX1 inh-2 = DAX1 (NR0B1) inhibitors on StAR promoter, primary screen, cell-based, luminescence, SF-1 (NR5A1), full-length DAX-1; HEK293T StAR-luciferase reporter, SF-1/DAX-1 repression relief; inhibition, % at 6.8 µM; 370,000 compounds, 1.1% hits; AID 652010, 2013;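 active means inhibition above the mean over all tested compounds plus 3 SD, cut at about 3.6% in these data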;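 further: 0% = DAX-1 cells with DMSO and 100% = cells lacking DAX-1 with DMSO; higher inhibition means more luminescence from relief of DAX-1 repression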
DAX1 conf = DAX1 (NR0B1) inhibitors relieving SF-1 repression, confirmation, cell-based, luminescence, HEK293T, full-length DAX-1, SF-1 activated StAR promoter | shares compounds with DAX1 inh-2 | HEK293T StAR-promoter luciferase reporter, SF-1/DAX-1 repression | inhibition, % at 6.8 µM | 2,400 compounds, 87% hits | AID 652134, 2013;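 active means inhibition above the average of every tested compound plus 3 SD, cut at about 3.8% in these data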;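 further: 0% = DAX-1 cells with DMSO and 100% = no DAX-1 control cells with DMSO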
Target sequence (P51843 whole entry, looked up): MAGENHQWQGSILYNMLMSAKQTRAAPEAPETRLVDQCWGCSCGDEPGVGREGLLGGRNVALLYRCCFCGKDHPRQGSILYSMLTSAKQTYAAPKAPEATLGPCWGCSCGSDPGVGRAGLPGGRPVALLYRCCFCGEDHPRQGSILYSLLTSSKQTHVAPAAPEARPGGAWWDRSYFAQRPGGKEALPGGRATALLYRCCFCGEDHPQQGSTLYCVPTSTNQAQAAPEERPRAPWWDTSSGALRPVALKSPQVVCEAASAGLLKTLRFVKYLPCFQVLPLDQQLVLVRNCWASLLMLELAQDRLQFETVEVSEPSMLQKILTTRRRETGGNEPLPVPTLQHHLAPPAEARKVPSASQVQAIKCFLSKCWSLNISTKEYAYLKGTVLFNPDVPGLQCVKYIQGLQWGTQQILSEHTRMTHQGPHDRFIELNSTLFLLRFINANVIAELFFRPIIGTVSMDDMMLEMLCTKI
SF1 AF2mut Luc = StAR reporter signal changes without DAX1, counter-screen for DAX1 inhibitor project, cell-based, luminescence, AF-2 mutant SF-1, transactivation; 2,400 compounds, 78% hits; shares compounds with DAX1 inh-2; inhibition, % at 6.8 µM; HEK293 StAR-luciferase, SF-1 AF2 mutant; AID 652136, 2013;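 active means inhibition above the mean of all tested compounds plus 3 SD, cut at about 3% in these data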;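 further: 0% = DAX-1 transfected cells with DMSO and 100% = cells without DAX-1 with DMSO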
LXR ag = LXR agonists, Gal4 luciferase reporter, confirmation, counter-screen for hcDAF-12 agonist project, cell-based, luminescence, HEK293, H. contortus campaign; AID 743027, 2013; activation, % at 6.8 µM; shares compounds with hcDAF-12 act; 3,400 tested, under 10 active; HEK293 Gal4-LXR tk-luc reporter, 24 h; normalized: DMSO 0%, positive control 100%;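 active means mean percent activation of the reporter above a cutoff set as the average over tested compounds plus their standard deviation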
hcDAF12 conf = H. contortus DAF-12 receptor agonists, confirmation, cell-based, luminescence, HEK293, lit1-tk-luc, triplicate | shares compounds with hcDAF-12 act | HEK293 hcDAF-12 lit1-tk-luc reporter; % of Δ7-dafachronic acid response | activation, % at 6.8 µM | 3,400 compounds, 61% hits | AID 743032, 2013;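 active means mean activation across triplicate tests above the threshold derived from the earlier primary screen, cut at about 5.5% in these data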;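 further: 0% = DMSO only wells and 100% = 3 µM Δ7-dafachronic acid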
hgDAF12 ag = H. glycines DAF-12 receptor agonists, confirmation, cell-based, luminescence, HEK293, GAL4-LBD fusion; HEK293 GAL4-hgDAF12 luciferase reporter, agonist mode; percent of butyrate response; 3,300 compounds, 80% hits; activation, % at 6.8 µM; shares compounds with hgDAF-12 ag;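 active means mean activation over triplicate wells above the hit cutoff derived from the earlier primary screen, cut at about 11% in these data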;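 further: 0% = DMSO low control and 100% = 2 mM sodium butyrate high control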
LXRb DAF12 ctr = LXR agonists, Gal4 luciferase reporter, confirmation, counter-screen for hgDAF-12 agonist project, cell-based, luminescence, HEK293, H. glycines campaign; shares compounds with hgDAF-12 ag; 24 h; activation, % at 6.8 µM; 3,300 tested, under 10 active; AID 743051, 2013;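 active means mean activation of the triplicate above a set limit carried over from the primary screen, none filed active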
Starred values were filed as active, the others as inactive; . = no result given. In the library only some 4.1% were active in any assay of this set; here they are far more common.

SMILES	hgDAF-12 ag	hcDAF-12 act	DAX1 inh-1	ssDAF-12 act	DAX1 inh-2	DAX1 conf	SF1 AF2mut Luc	LXR ag	hcDAF12 conf	hgDAF12 ag	LXRb DAF12 ctr
O=C(OCC#CCSc1nnc(-c2ccccc2Cl)o1)c1ccc(F)cc1	6	-1	.	-1	.	.	.	.	.	.	.
COc1ccccc1C(=O)Nc1cccc(NC(C)=O)c1	-2	-1	-1	-2	0	.	.	.	.	.	.
CCOc1ccc(-c2nnc(SCC(=O)N3CCNC3=O)o2)cc1	14*	6.2*	1	1	6.2*	12*	5.3*	.	.	15*	1
COc1ccc2cc3c(N)c(C(=O)N4CCCC4)sc3nc2c1	4	-1	.	-1	0	.	.	.	.	.	.
COCCCNc1ccn2nc(-c3ccc(Cl)cc3)cc2n1	14*	8.0*	.	0	7.3*	10*	7.3*	1	6.5*	21*	1
O=C(O)c1cccc(S(=O)(=O)NCC(=O)N2CCN(c3ccccn3)CC2)c1	3	1	.	-1	0	.	.	.	.	.	.
COc1ccc(C(C(=O)N(C)C2CCCC2)N(Cc2ccc(F)cc2)C(=O)c2csc3ccc(Cl)cc23)cc1OC (stereo not drawn)	-1	-4	.	-2	-1	.	.	.	.	.	.
O=C1CC(c2ccc3c(c2)OCO3)Sc2nc3ccccc3n21 (stereo not drawn)	-4	-2	0	-2	0	.	.	.	.	.	.
Cc1cc([N+](=O)[O-])ccc1NC(=O)c1csc(C)c1C	19*	3	3	0	5.5*	4.5*	2.9*	.	.	19*	1
CCOC(=O)c1sc(=NC(=O)c2ccccc2)n(C)c1C	13*	16*	3	2.2*	4.6*	15*	9.6*	1	14*	18*	1
Cn1cccc1C(=O)Nc1ccc(N2CCOCC2)cc1	18*	4	1	1	8.2*	8.3*	4.4*	.	.	16*	1
c1nc(NCC2CCCC2)c2cc(-c3ccc4c(c3)OCO4)ccc2n1	2	3	.	-1	.	.	.	.	.	.	.
Cc1ccc(NC(=S)NC(=O)C2CCCC2)c(Br)c1	15*	6.3*	1	0	9.3*	9.5*	4.7*	.	.	21*	1
CC(C)c1ccc(/C=N/NC(=O)c2ccccn2)cc1	10	8.3*	-1	1.0*	3	.	.	2	10*	.	.
N#Cc1cccc(-c2ccccc2C(=O)NC2CCCCN(Cc3ccc(Cl)cc3)C2=O)c1 (stereo not drawn)	0	-3	.	-2	-1	.	.	.	.	.	.
COc1ccccc1NC(=S)N/N=C/c1ccc(O)cc1	19*	6.1*	1	-1	5.5*	16*	8.4*	.	.	20*	1
COc1ccc(OC)c2sc(N3CCc4ccccc4C3)nc12	1	0	-1	-1	-1	.	.	.	.	.	.
O=C(Nc1ccc(N2CCCCC2)cc1)c1ccc(F)cc1	13*	8.3*	0	1	4.6*	12*	6.0*	1	2	20*	1
COC(=O)[C@]1(C#N)CC(=O)N(CC(C)C)[C@@H]1c1ccccc1	-1	3	.	-1	0	.	.	.	.	.	.
COc1ccc(-c2nc3c4ccccc4ccn3c2Cc2ccccc2)cc1OC	8	11*	.	2.8*	-1	.	.	0	9.9*	.	.
O=c1c2ccccc2nc2n1CCc1c-2[nH]c2ccccc12	25*	13*	4.9*	3.6*	7.8*	19*	12*	2	14*	24*	1
Cc1ccc(NC(=S)c2ccc(N(C)C)cc2)cc1	14*	5	2	0	5.6*	13*	7.8*	.	.	17*	1
CCCCCc1nnc(NC(=O)C2=COCCO2)s1	20*	9.0*	3	1.9*	11*	10*	5.0*	1	8.0*	14*	1
Cc1cc(C)n2nc(C(=O)NCc3ccccc3)cc2n1	2	-1	1	-2	0	.	.	.	.	.	.
COc1ccc(/C=N/Nc2cc(OC)ncn2)cc1	14*	9.2*	-1	2.2*	6.5*	15*	7.2*	1	9.4*	16*	1
Cc1cc(C(=O)CSc2cccc[n+]2[O-])c(C)n1-c1ccccc1	16*	7.5*	1	1	8.1*	17*	7.8*	1	7.2*	13*	1
Cc1cc(C(=O)CN2C(=O)NC3(CCCCC3C)C2=O)c(C)n1Cc1cccs1 (stereo not drawn)	15*	4	1	0	5.0*	9.6*	5.5*	.	.	10*	1
O=C(NN=C1CCCCCC1)c1cccs1	25*	8.0*	3	1	13*	1	1	0	2	6	0

Screens (PubChem)
